Bioassay records deposited in PubChem BioAssay by Johns Hopkins Ion Channel Center.
In the library only some 1.6% were active in any assay of this set; here they are far more common.
KCNQ2 pot: potentiators of rat KCNQ2 potassium channel; CHO-K1 KCNQ2, FluxOR thallium flux fluorescence; stronger effect = higher value; B-score at 10 µM; 310,000 tested, 0.54% active;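 active = fluorescence ratio B-score at least 3 SD of library B-scores, with initial fluorescence B-score within 3 of them, cut at about 5.3 in these data; same plate scores as AID 2156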;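 note: B-score of peak minus minimum over baseline fluorescence ratio after K+ and Tl+ stimulus; positive B-score means potentiation of KCNQ2 with more thallium influx and brighter signal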
Target sequence (O88943 whole entry, looked up): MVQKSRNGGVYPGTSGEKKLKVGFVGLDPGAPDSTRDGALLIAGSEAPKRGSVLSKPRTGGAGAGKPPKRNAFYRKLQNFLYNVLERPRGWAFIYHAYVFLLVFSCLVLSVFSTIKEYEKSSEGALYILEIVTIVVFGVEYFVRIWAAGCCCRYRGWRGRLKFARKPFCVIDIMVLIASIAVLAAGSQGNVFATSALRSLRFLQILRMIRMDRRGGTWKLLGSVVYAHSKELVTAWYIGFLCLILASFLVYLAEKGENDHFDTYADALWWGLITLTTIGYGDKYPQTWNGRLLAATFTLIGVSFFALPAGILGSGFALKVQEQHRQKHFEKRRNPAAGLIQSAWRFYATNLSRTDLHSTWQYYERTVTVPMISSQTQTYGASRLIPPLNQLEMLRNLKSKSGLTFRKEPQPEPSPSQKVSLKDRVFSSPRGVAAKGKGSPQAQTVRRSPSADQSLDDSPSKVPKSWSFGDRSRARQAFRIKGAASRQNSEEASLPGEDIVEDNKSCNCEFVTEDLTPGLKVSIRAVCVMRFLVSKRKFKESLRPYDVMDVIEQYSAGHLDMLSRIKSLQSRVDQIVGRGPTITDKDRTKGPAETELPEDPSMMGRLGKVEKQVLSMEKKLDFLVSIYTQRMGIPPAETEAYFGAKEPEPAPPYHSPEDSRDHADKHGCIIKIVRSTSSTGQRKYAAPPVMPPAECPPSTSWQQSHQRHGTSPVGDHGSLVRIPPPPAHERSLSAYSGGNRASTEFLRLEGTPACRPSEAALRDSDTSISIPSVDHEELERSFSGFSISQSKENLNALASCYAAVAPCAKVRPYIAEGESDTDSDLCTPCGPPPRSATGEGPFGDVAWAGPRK
KCNQ2 inh: rat KCNQ2 potassium channel inhibitors, primary screen, cell-based, CHO-K1, FluxOR thallium flux, B-score | Potassium voltage-gated channel subfamily KQT member 2 (Rattus norvegicus), O88943 | AID 2156, 2009 | 20 min; stronger effect = lower value | B-score at 10 µM | 310,000 tested, 1.1% active;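 active = fluorescence ratio B-score at most minus 3 library SDs, with starting brightness B-score within 2 library SDs, cut at about -5.5 in these data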
Hits are given with their value; - = inactive; . = no result shown.

SMILES	KCNQ2 pot	KCNQ2 inh
COCCN(C(=O)Cc1cccs1)C(C(=O)NCc1ccc(OC)cc1)c1ccc(C)cc1 (stereo not given)	-	-
CCCn1c(O)c(N=NC(=O)c2ccco2)c2ccccc21	11	-
CCN(CC(=O)NC(=O)NC1CCCCC1)Cc1ccccc1	.	-
C=C1SC(=Nc2ccccc2Cl)N(C(=O)c2sc3ccccc3c2Cl)C1(C)C	-	-5.8
CC(C)c1ccc(NC(=O)CSc2n[nH]c(=O)n2-c2cccnc2)cc1	-	-
CC(OC(=O)C1=COCCO1)C(=O)NC(C)c1ccc(Cl)cc1Cl (stereo not given)	.	-
CCCCN(C)C(=O)CNC(=O)c1nn(-c2ccc(OC)cc2OC)c(=O)c2ccccc12	-	-
Cc1ccc(C)c(NC(=O)c2ccccc2C(=O)c2ccccc2)c1	-	-6
C[C@@H]1CC=C[C@H]2[C@H]1C(=O)N(Cc1ccccc1)[C@H]2c1ccc2ccccc2c1Br	-	-7.5
CCC1=NN(C(=O)c2ccccc2Br)C(O)(c2ccc(Br)cc2)C1 (stereo not given)	14	-
Cc1cc(C)c2c(=O)n(CC(=O)NCCCN3CCN(c4ccccc4F)CC3)sc2n1	-	-9.9
CC1=NN(C(=O)c2ccc(Cn3nc(C)c(Br)c3C)cc2)C(O)(C(F)(F)F)C1 (stereo not given)	13	-
O=C(Oc1ccc(Br)cc1C(=S)N1CCOCC1)c1ccccc1	.	-
Cc1cc(C)c(NC(=O)/C(=C/c2ccco2)c2ccccc2)c(C)c1	-	-5.97
O=C(Nc1ccc(Br)cc1)c1ccc(-n2cnnn2)cc1	-	-
CS(=O)(=O)c1ccc(-n2nnc3ccccc32)c([N+](=O)[O-])c1	.	-
CC1CCCN(C(C(=O)Nc2ccc3c(c2)OCO3)c2ccccc2)C1 (stereo not given)	-	-5.7
CCCCCc1ccc(C(=O)CCCC)c(=S)[nH]1	8	-
COc1ccc(NC(=O)c2ccc(C)cc2)cc1	.	-
CCOC(=O)c1nnc(-c2ccc(C)cc2)nc1Oc1ccccc1Cl	.	-
O=C(OCn1ncc(Br)c(Br)c1=O)c1ccc(F)cc1	-	-5.6
Oc1c(Cl)cc(Cl)cc1C=Nc1ccc(N2CCOCC2)cc1	-	-
O=C(OCc1nnc(-c2ccc(Cl)cc2)o1)c1ccncc1	.	-
COc1ccc(-c2cc(C(=O)N(C)Cc3cccc(OC)c3OC)c3ccccc3n2)cc1OC	.	-
C=CCn1c(COc2ccc(Cl)cc2)nnc1SCc1ccc(C#N)cc1	.	-
SMILES	KCNQ2 pot	KCNQ2 inh
CCN(CC)c1c([N+](=O)[O-])c(=O)n(CC)c2ccccc12	-	-
CN(C)C(CNc1ncccn1)c1ccccc1 (stereo not given)	-	-
CCN(CCO)c1ccc(NC(=S)Nc2cccc(S(=O)(=O)N(C)C)c2)cc1	-	-6.7
O=C(CN(C(=O)c1cc2c(s1)CCC2)C1CCCC1)NCc1cccs1	-	-7.14
CC(=O)c1ccc(Oc2cnccn2)cc1	-	-
CCC1CCCCN1C(=O)C1CC(c2cc(Cl)c(OC)cc2OC)=NO1 (stereo not given)	-	-6.2
Cc1cccc(C(=O)NNC(=O)C(=O)NC(C)(C)C)c1	-	-
O=C1CSC(c2ccc([N+](=O)[O-])cc2)N1c1ccc(O)cc1 (stereo not given)	.	-
OCc1ccccc1OCCOc1ccc(Cl)c2cccnc12	.	-
N#Cc1c(-c2ccc(C(F)(F)F)cc2)cc(-c2ccccc2)[nH]c1=S	5.44	-
COc1ccccc1S(=O)(=O)Cc1ccc(C(=O)N2CCN(c3ccccc3)CC2)o1	.	-
CCN(CC)CCCn1c2c(c(SCC(=O)N3CCc4ccccc43)nc1=O)CCC2	-	-
O=C(COc1ccc2ccccc2c1)NNC(=O)Nc1ccccc1F	.	-
O=C(C1=C[C@@H](C2CC2)C[C@@H](OCCCCO)O1)N1CCN(Cc2ccccc2)CC1	.	-
O=C(/C=C\c1ccc(-c2cccc([N+](=O)[O-])c2)o1)N1CCOCC1	-	-
COc1cc(N2N=C(c3ccccc3)CC2c2ccccc2)c(C=O)cc1C=O (stereo not given)	.	-
CC(=O)Nc1ccc(S(=O)(=O)N2CCN(Cc3csc(C)n3)CC2)cc1	-	-
CCc1nc(SCC(=O)N2CCN(c3ccccc3)CC2)c2oc3ccccc3c2n1	.	-
COc1ccccc1CN1C(=O)CN(C2CCCCCC2)C(=O)C1c1ccc(F)cc1 (stereo not given)	-	-6.14
COC(=O)c1c(NC(NC(C)=O)C(Cl)(Cl)Cl)sc2c1CCCC2 (stereo not given)	.	-
COc1cc(OC)c(OC)cc1CN1CCN(C(=O)CC(C)C)CC1	-	-
CC(C)CN(Cc1cc(=O)oc2cc(-c3ccccc3)c(O)cc12)CC(C)C	-	-7.5
Cc1sc2nc(C3CC3)nc(N3CCN(C(=O)c4ccc(Cl)cc4)CC3)c2c1C	.	-
O=C1/C(=C\c2ccc3ccccc3c2)CCCc2ccccc21	-	-6.5
CC1CCCC(NC(=O)CN2C(=O)c3cccnc3Oc3ccc(Cl)cc32)C1C (stereo not given)	.	-
SMILES	KCNQ2 pot	KCNQ2 inh
CN(CCOc1ccccc1)C(=O)c1ccc(N2CCCC2)c([N+](=O)[O-])c1	.	-
N#Cc1c(-c2ccccc2)c(-c2ccccc2)n(Cc2ccco2)c1NC(=O)c1cccs1	-	-6.34
O=C(CSc1nc2ccsc2c(=O)n1NC(=O)c1ccccc1)Nc1nccs1	.	-
COc1ccsc1NC(=O)OCc1ccc(Cl)cc1	.	-
O=c1c2ccccc2c(-c2ccccc2)nn1Cc1c(Cl)cccc1Cl	-	-5.8
CCCCCCCNC(=O)C1(CC2CC(c3cccc(Br)c3)=NO2)CCN(C(=O)c2ccccc2)CC1 (stereo not given)	.	-
Cc1c(Br)c([N+](=O)[O-])nn1CC(=O)Nc1cccc2nonc12	-	-
CCOc1cccc(N(C(=O)CCC(=O)Nc2cc(C)on2)C(C(=O)NC(C)(C)C)c2ccc(OC)cc2)c1 (stereo not given)	.	-
CCC1(c2ccccc2)NC(=O)N(CC(=O)Nc2ccc(S(N)(=O)=O)cc2)C1=O (stereo not given)	.	-
C/C(=N/N=C1\SCC(=O)N1c1ccccc1)c1ccc(C)cc1	-	-
Cc1ccccc1-n1nc2c(c1NC(=O)/C=C\c1ccc3c(c1)OCO3)CSC2	-	-6.7
Cc1ccc(S(=O)(=O)N2CCN(C(=O)COC(=O)CNC(=O)c3ccc(Cl)cc3Cl)CC2)cc1	-	-
CCCN(CC1CC1)C(=O)CSc1ncnc2sc(C)c(C)c12	-	-6.31
COc1ccc(-n2cccc2C=O)cc1	-	-
CC/C(=N\NC(=O)CCC(=O)NCc1ccccc1)c1ccc(O)cc1	.	-
Cc1nnnn1/C(=C\c1ccccc1)C(=O)OCC(=O)NC1CCCCC1	-	-5.97
COC(=O)CC(NC(=O)CN1CCN(c2ccc(F)cc2)CC1)c1cccc(F)c1 (stereo not given)	-	-
O=C(COC(=O)/C=C/c1ccc(C(F)(F)F)cc1)NC1CCS(=O)(=O)C1 (stereo not given)	.	-
COCCn1c(SCc2cccc([N+](=O)[O-])c2)nc2ccccc2c1=O	.	-
